Only some compounds are listed: those with a hit (about 21% of all), similar ones and a draw of the others.
Pf growth 96h: inhibits malaria parasite growth, 96 h; AID 504834; P. falciparum luciferase reporter growth, 96 h; 6.9% of 320,000 active; Potency, µM (highest dose often 28.7 µM), without a hit: at the highest dose activity change, negative = inhibition, usual class: inhibitors; note: potency is the fitted concentration of half-maximal effect; % is set by controls: 0 for no effect and ±100 for the full control effect
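Erythrocytes infected with luciferase-expressing P. falciparum were dispensed at 2% hematocrit and 0.05% parasitemia (final), then incubated with compounds 96 hours at 37 C in 5% CO2. Luminescence after detection reagent addition reported growth.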
Pf growth 48h: P. falciparum growth inhibition at 48 hours (one generation); P. falciparum luciferase growth in erythrocytes, 48 h; Potency, µM (highest dose often 28.7 µM), inactives show at the top dose activity change, negative = inhibition, actives largely listed as inhibitors; 5.9% of 310,000 active; AID 504832; note: potency is the fitted concentration of half-maximal effect; % is set by controls: 0 for no effect and ±100 for the full control effect
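Cell-based growth assay: transgenic P. falciparum expressing firefly luciferase, cultured in red cells within RPMI 1640 containing 0.5% w/v Albumax, 24 mM bicarbonate and gentamycin. A drop in luciferase activity indicates inhibition.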
Giardia FBPA inh: inhibitors of Giardia lamblia fructose-1,6-bisphosphate aldolase. A8B2U2. purified Giardia FBPA. Potency, µM (top dose mostly 59.6 µM), inactives show at the top dose activity, negative = inhibition, most hits filed as inhibitors. 0.71% of 290,000 active; note: potency is the fitted concentration of half-maximal effect; % is set by controls: 0 for no effect and ±100 for the full control effect; nearly all actives have a fitted effect of over 55% in size
Target sequence (A8B2U2 whole entry, looked up): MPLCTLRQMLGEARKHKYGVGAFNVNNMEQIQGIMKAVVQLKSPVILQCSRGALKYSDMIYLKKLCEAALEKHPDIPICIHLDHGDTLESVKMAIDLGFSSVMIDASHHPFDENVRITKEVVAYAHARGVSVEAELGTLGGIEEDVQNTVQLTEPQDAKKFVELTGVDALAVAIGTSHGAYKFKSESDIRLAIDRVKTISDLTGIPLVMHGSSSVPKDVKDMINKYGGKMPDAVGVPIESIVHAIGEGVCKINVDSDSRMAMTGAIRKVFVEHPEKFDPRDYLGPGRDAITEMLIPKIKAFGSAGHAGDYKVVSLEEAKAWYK
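40 nM FBPA preincubated 10 min at RT with compound (up to 57.5 uM final), then substrate plus GAPDH/TPI/NAD/arsenate coupling and diaphorase/resazurin added. Fluorescence read after 20 min at RT, 525/598 nm.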
NS1 inh: inhibitors of influenza NS1 protein function. AID 2326. Potency, µM (series often up to 46.1 µM), without a hit: top-dose activity, positive = more growth. 0.4% of 270,000 active; calls by dose curve; note: potency is the fitted concentration of half-maximal effect; actives are rising curves; nearly all actives have a fitted effect of over 50% in size
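In this qHTS, NS1 from influenza A is expressed in budding yeast, where it slows growth. Cells are switched from glucose to 2% galactose medium (pH 6.0, -URA), treated with compound, and growth recovery is read at OD600.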
Shiga toxin inh: blocks Shiga toxin action in Vero cells; inhibition, % at 38.7 µM; 9.2% of 290,000 active; AID 2315; Vero cells, Shiga toxin protein synthesis inhibition reporter; in the data active = inhibition mostly above about 28%, no sharp cut-off; inactive = mostly below about 43%; note: 0% is about no effect
Cycloheximide cs: counter-screen for Shiga toxin inhibitors: cycloheximide protein synthesis inhibition; max response, %; cell reporter, cycloheximide protein synthesis inhibition counterscreen; AID 2314; 12% of 300,000 active; in the data active = max response mostly above about 13%, no sharp cut-off; inactive = mostly below about 14%; note: read at 38.3 µM for the half of the compounds with a filed dose; 0% is about no effect
An asterisk follows results filed as active; ? = inconclusive; / = no result given. Unless noted, calls come from the whole dose curve; as a rule, active = well fitted curve in the direction sought with a large enough effect; inconclusive = small, poorly fitted or top-dose-only effect, or another doubt; inactive = no such curve, though single readings can be large; an effect the other way counts as inactive or inconclusive.

SMILES	Pf growth 96h	Pf growth 48h	Giardia FBPA inh	NS1 inh	Shiga toxin inh	Cycloheximide cs
Cc1nc2ccc(Cl)cc2nc(C)/c1=N\O	178%	36%	14µM*	-65%	50	28*
CCc1nnc(SCC(=O)N2CCCC(N3CCN(c4ccccc4C)CC3)C2)o1 (stereo unspecified)	?	?	/	-3%	-3	-2
CCN(CC)c1ccc(C(=O)c2ccccc2C(=O)O)c(O)c1	18%	1%	15%	21%	28*	22*
CCN(c1ccccc1)S(=O)(=O)c1ccc(OC)c(NC(=O)CN(C)C)c1	-24%	-21%	?	3%	-2	1
CC(C)NC(=O)C1(O)c2ccccc2NC(=O)N1c1ccc(Cl)c(Cl)c1 (stereo unspecified)	10µM*	-10%	5%	-3%	-11	-2
COc1cc(C(=O)NCCCCc2ccccc2)cc(OC)c1OC	?	-26%	3%	-7%	-11	-1
CC(Oc1ccc2c3c(c(=O)oc2c1)CCC3)C(=O)NCc1cccnc1 (stereo unspecified)	?	6%	/	-5%	-5	3
CCN(CC)c1ccc2cc(C(=O)Nc3ccccn3)c(=O)oc2c1	-1%	140%	-13%	-2%	63*	79*
CCOC(=O)C1Nc2ccc(Br)cc2C2C=CCC12 (stereo unspecified)	13µM*	?	-1%	13%	-19	-2
Cc1oc(-c2ccc(-c3ccccc3)cc2)nc1CN(C)C1CCOC1 (stereo unspecified)	?	145%	0%	2%	75*	60*
COC(=O)[C@H](Cc1ccccc1)NC(=O)[C@H]1C[C@@H]1[C@H](NC(=O)OCc1ccccc1)c1ccccc1	/	/	2%	/	/	/
CCN(CCCCO)c1nc(C)nc2c1c(C)c(C)n2-c1c(C)cc(C)cc1C	/	/	-17%	/	-10	-8
Cc1cccc(C(=O)NCC(=O)N2CCC2)c1	33%	15%	/	/	/	/
COc1cc(CNc2ccc3[nH]c(=O)[nH]c3c2)ccc1OCc1ccc(F)cc1	0%	-7%	-4%	18%	36*	31*
CC12CCC(C(=O)N(CSC(=S)N/N=C\c3ccccc3O)C1=O)C2(C)C (stereo unspecified)	?	10µM*	23%	28%	56	26*
CCCOc1ccc(C2C(C(=O)c3ccco3)=C(O)C(=O)N2CCCn2ccnc2)cc1 (stereo unspecified)	?	16%	-11%	-11%	38	23
CN(C)c1ccc(C=Nc2ccc(N(C)C)cc2)cc1	-19%	?	?	-9%	78*	36*
Cc1ccc(C)c(NC(=O)c2cc([N+](=O)[O-])cc([N+](=O)[O-])c2)c1	?	?	4%	3%	-9	-1
NC(=O)c1sc2nc3c(c(-c4cccs4)c2c1N)CCCCC3	32%	18%	6%	4%	-7	-4
CC(C)N(C(=O)CSc1nnc(-c2cc3ccccc3cc2O)n1Cc1ccco1)C(C)C	35%	2.1µM*	-8%	13%	-11	2
COc1ccc(C(=O)N2CCCc3ccccc32)cc1Br	?	-11%	-8%	-38%	-7	1
COc1cc([N+](=O)[O-])cc2cc(C(=O)N3CCCC3)c(=O)oc12	?	-20%	1%	-2%	-10	-3
NC(=O)CC(NC(=O)c1cccc(Br)c1)c1ccc(NC2CCCCCCCCCCC2)c([N+](=O)[O-])c1 (stereo unspecified)	?	13%	10%	11%	-4	-2
COc1ccc(CNC(=O)C(=O)NCC2OCCN2S(=O)(=O)c2ccc(F)cc2)cc1 (stereo unspecified)	63%	88%	/	-11%	32*	28*
N#CC1=C(N)NC(SCC(=O)c2ccc(Cl)cc2)=C(C#N)C12CCCC2	/	?	-23%	4%	26	6
CC(C)(C)N(NS(=O)(=O)c1ccc(F)cc1)c1ccccc1	45%	32%	-16%	-6%	-3	1
CC(C)(C)OC(=O)NCc1ccc(NC(=O)c2nc[nH]c2C(=O)N[C@@H](Cc2ccccc2)C(=O)OC(C)(C)C)cc1	8.3µM*	2.3µM*	-23%	?	-4	3
Cc1ccc(NC(=S)N(CCCN2CCOCC2)Cc2cccs2)c(C)c1	9.3µM*	?	1%	-5%	-1	-3
COCCNC(=S)N(CCc1c(C)[nH]c2ccccc12)Cc1cccnc1	?	?	8%	-3%	43	-3
CCOC(=O)c1nc(NCc2ccccc2)sc1C	-5%	8%	17%	5%	89*	63*

Bioassay records (PubChem BioAssay)
